Inconclusive results are not listed. Where a call stands in place of a potency, no number is given. Activity calls are given as the source filed them. Calls come from the whole dose curve; as a rule, active = well fitted inhibition curve with a large enough effect; inconclusive = small, poorly fitted or top-dose-only effect; inactive = flat fitted curve, though single readings scatter.
Key:
Assay in all cases: qHTS profiling for inhibitors of Plasmodium falciparum proliferation (AID 504749); note: nearly all actives have a fitted effect of over 60% in size
Settings in all cases: P. falciparum in erythrocytes, SYBR Green DNA, 72 h; series mostly up to 28.7 µM
[1] = test system: FAB9
How it was run: (§1)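 Each compound contacts P. falciparum-infected red blood cells for 72 h at 37 C; lysis buffer (Tris, EDTA, saponin, Triton X, SYBR Green I) is added and fluorescence measured next morning; values normalized to controls.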

[2] = test system: GB4
How it was run: as §1

[3] = test system: HB3
How it was run: as §1

[4] = test system: ICS
How it was run: as §1

[5] = test system: JCK
How it was run: as §1

[6] = test system: N140
How it was run: as §1

[7] = test system: P93_24
How it was run: as §1

[8] = test system: P94_40
How it was run: as §1

[9] = test system: PC15
How it was run: as §1

[10] = test system: PC26
How it was run: as §1

[11] = test system: PC49
How it was run: as §1

[12] = test system: SC27B
How it was run: as §1

[13] = test system: TAB109
How it was run: as §1

[14] = test system: TAB113
How it was run: as §1

[15] = test system: TAB165
How it was run: as §1

[16] = test system: W2
How it was run: as §1

[17] = test system: PAD
How it was run: as §1
Potency is the fitted concentration of half-maximal effect.

SMILES	Potency [1]	Potency [2]	Potency [3]	Potency [4]	Potency [5]	Potency [6]	Potency [7]	Potency [8]	Potency [9]	Potency [10]	Potency [11]	Potency [12]	Potency [13]	Potency [14]	Potency [15]	Potency [16]	Potency [17]
CNC1(c2ccccc2Cl)CCCCC1=O (stereo not given)	inactive	12 µM (active)	inactive	inactive	inactive	inactive	inactive	inactive	inactive	inactive	inactive	inactive	inactive	inactive	inactive	4.78 µM (active)	
[O]=[Cr](=[O])([OH])[O][Cr](=[O])(=[O])[OH]	inactive	inactive	inactive	inactive	inactive	inactive	inactive	inactive	inactive	inactive	inactive	inactive	inactive	inactive	inactive	inactive	inactive
[Cl-].[Cl-].[Hg+2]	7.08 µM (active)	4.78 µM (active)	inactive	12.6 µM (active)		10 µM (active)										9.53 µM (active)	7.08 µM (active)
CN1C2CCC1CC(OC(c1ccccc1)c1ccc(Cl)cc1)C2 (stereo not given)	11.2 µM (active)	6.01 µM (active)	12.6 µM (active)	3.55 µM (active)	12.6 µM (active)	11.2 µM (active)	8.91 µM (active)	10 µM (active)	3.98 µM (active)	7.57 µM (active)	5.01 µM (active)	11.2 µM (active)	7.08 µM (active)	7.94 µM (active)	5.01 µM (active)	2.39 µM (active)	12.6 µM (active)
CNC(C)C(O)c1ccc(O)cc1 (stereo not given)	inactive	inactive	inactive	inactive	inactive	inactive	inactive	inactive	inactive	inactive	inactive	inactive	inactive	inactive	inactive	inactive	inactive
N#CC1(N2CCCCC2)CCCCC1	inactive	inactive	inactive	inactive	inactive	inactive	inactive	inactive	inactive	inactive	inactive	inactive	inactive	inactive	inactive	inactive	inactive
O=C1CCO1	inactive	inactive	inactive	inactive	inactive	inactive	inactive	inactive		inactive	inactive	inactive	inactive	inactive	inactive	inactive	inactive
CN1c2ccccc2C(NCCCCCCC(=O)O)c2ccc(Cl)cc2S1(=O)=O (stereo not given)	inactive	inactive	inactive	inactive	inactive	inactive	inactive	inactive	inactive	inactive	inactive	inactive	inactive	inactive	inactive	inactive	inactive
C=CCN1CC[C@]23c4c5ccc(O)c4O[C@H]2[C@@H](O)C=C[C@H]3[C@H]1C5	inactive	inactive	inactive	inactive	inactive	inactive	inactive	inactive	inactive	inactive	inactive	inactive	inactive	inactive	inactive	inactive	inactive
O=c1[nH]c(=O)n(Cl)c(=O)n1Cl	inactive	inactive	inactive	inactive	inactive	inactive	inactive	inactive	inactive	inactive	inactive	inactive	inactive	inactive	inactive	inactive	inactive
O=Cc1ccco1	inactive	inactive	inactive	inactive	inactive	inactive	inactive	inactive	inactive	inactive	inactive	inactive	inactive	inactive		inactive	inactive
CCON=O	inactive	inactive	inactive	inactive	inactive	inactive	inactive	inactive	inactive	inactive	inactive	inactive	inactive	inactive	inactive	inactive	inactive
CC(C)CCON=O	inactive	inactive	inactive	inactive	inactive	inactive	inactive	inactive	inactive	inactive	inactive	inactive	inactive	inactive	inactive	inactive	inactive
O=C1CN(O)C(c2ccccc2)=c2cc(Cl)ccc2=N1	inactive	inactive	inactive	inactive	inactive	inactive	inactive	inactive	inactive	inactive	inactive	inactive	inactive	inactive	inactive	inactive	inactive
CCCC(C)(COC(N)=O)COC(=O)NC1CC1 (stereo not given)	inactive	inactive	inactive	inactive	inactive	inactive	inactive	inactive	inactive	inactive	inactive	inactive		inactive	inactive	inactive	inactive
C=CCN1CCC23c4c5ccc(O)c4O[C@H]2C(=O)CC[C@@]3(O)C1C5 (stereo not given in full)	inactive	inactive	inactive	inactive	inactive	inactive	inactive	inactive	inactive	inactive	inactive	inactive	inactive	inactive	inactive	inactive	inactive

SMILES	Potency [1]	Potency [2]	Potency [3]	Potency [4]	Potency [5]	Potency [6]	Potency [7]	Potency [8]	Potency [9]	Potency [10]	Potency [11]	Potency [12]	Potency [13]	Potency [14]	Potency [15]	Potency [16]	Potency [17]
C[N+]1(C)CCCCC1COC(=O)C(O)(c1ccccc1)c1ccccc1 (stereo not given)	inactive	inactive	inactive	inactive	inactive	inactive			inactive	inactive	inactive	inactive	inactive	inactive	inactive		inactive
S=C(S)N1CCNCC1	inactive	inactive	inactive	inactive	inactive	inactive	inactive	inactive	inactive	inactive	inactive	inactive	inactive	inactive	inactive	inactive	inactive
CCCC(C)C1(CC)C(=O)NC(=O)NC1=O (stereo not given)	inactive	inactive	inactive	inactive	inactive	inactive	inactive	inactive	inactive	inactive	inactive	inactive	inactive	inactive	inactive	inactive	inactive
CCC(N)Cc1c[nH]c2ccccc12 (stereo not given)	inactive	inactive	inactive	inactive	inactive	inactive	inactive	inactive	inactive	inactive	inactive	inactive	inactive	inactive	inactive	inactive	inactive
O=C(CS(=O)C(c1ccccc1)c1ccccc1)NO (stereo not given)	inactive	inactive	inactive	inactive	inactive	inactive	inactive	inactive	inactive	inactive	inactive	inactive		inactive	inactive	inactive	inactive
ClC(Cl)(Cl)Cl	inactive	inactive	inactive	inactive	inactive	inactive	inactive	inactive	inactive	inactive	inactive	inactive	inactive	inactive	inactive	inactive	inactive
CC(N)Cc1ccc(O)cc1 (stereo not given)	inactive	inactive	inactive	inactive	inactive	inactive	inactive	inactive	inactive	inactive	inactive	inactive	inactive	inactive	inactive	inactive	inactive
CCC1C(C)=NN=C(c2ccc(OC)c(OC)c2)c2cc(OC)c(OC)cc21 (stereo not given)	inactive	inactive	inactive	8.91 µM (active)	inactive			inactive	inactive		inactive	inactive	inactive	inactive	inactive		inactive
[O]=[Cd]	inactive	inactive	inactive	inactive	inactive	inactive	inactive	inactive	inactive	inactive	inactive	inactive	inactive	inactive	inactive	inactive	inactive
O=[N+]([O-])c1cc(I)c(O)c(I)c1	inactive	inactive	inactive	inactive	inactive	inactive	inactive	inactive	inactive	inactive	inactive	inactive	inactive	inactive	inactive	inactive	inactive
O=C1CN=C(c2ccccc2)c2cc(Cl)ccc2N1CC1CC1	inactive	inactive	inactive		inactive	inactive	inactive	inactive	inactive	inactive	inactive	inactive	inactive	inactive	inactive		inactive
F/C(COc1ccc2c(c1)[nH]c1ccccc12)=C1/CN2CCC1CC2	inactive			3.55 µM (active)		10 µM (active)	6.31 µM (active)				2.82 µM (active)	10 µM (active)	7.94 µM (active)		4.47 µM (active)	1.51 µM (active)	8.91 µM (active)
CCCN1CCCC2Cc3[nH]ncc3CC21 (stereo not given)	inactive		inactive	inactive	inactive	inactive	inactive	inactive	inactive		inactive	inactive	inactive	inactive	inactive		inactive
Oc1cc(Cl)c(Cl)cc1Cl	inactive		inactive		inactive	inactive	inactive	inactive	inactive	inactive	inactive	inactive	inactive	inactive	inactive	inactive	inactive
COCC(C)N(C(=O)CCl)c1c(C)csc1C (stereo not given)	inactive	inactive	inactive		inactive	inactive	inactive	inactive	inactive	inactive	inactive	inactive	inactive	inactive	inactive	inactive	inactive
